# Experimental data from ChEMBL document CHEMBL3988442, “University of Dundee, Small-Polar-MMV Screening Library” (2021).
# Assays:
# [1] = target: T1, Aspartate--tRNA(Asp/Asn) ligase (Mycobacterium tuberculosis (strain ATCC 25618 / H37Rv)) (UniProt P9WFW3); assay: Assay for Asp RNA synthetase-1 from Mycobacterium tuberculosis; type: functional; parameters: scale not given: direction of the effect not stated beside the values; conditions: 30 µM; further: in the data most compounds retested in dose-response had high values
# T1 sequence (whole entry): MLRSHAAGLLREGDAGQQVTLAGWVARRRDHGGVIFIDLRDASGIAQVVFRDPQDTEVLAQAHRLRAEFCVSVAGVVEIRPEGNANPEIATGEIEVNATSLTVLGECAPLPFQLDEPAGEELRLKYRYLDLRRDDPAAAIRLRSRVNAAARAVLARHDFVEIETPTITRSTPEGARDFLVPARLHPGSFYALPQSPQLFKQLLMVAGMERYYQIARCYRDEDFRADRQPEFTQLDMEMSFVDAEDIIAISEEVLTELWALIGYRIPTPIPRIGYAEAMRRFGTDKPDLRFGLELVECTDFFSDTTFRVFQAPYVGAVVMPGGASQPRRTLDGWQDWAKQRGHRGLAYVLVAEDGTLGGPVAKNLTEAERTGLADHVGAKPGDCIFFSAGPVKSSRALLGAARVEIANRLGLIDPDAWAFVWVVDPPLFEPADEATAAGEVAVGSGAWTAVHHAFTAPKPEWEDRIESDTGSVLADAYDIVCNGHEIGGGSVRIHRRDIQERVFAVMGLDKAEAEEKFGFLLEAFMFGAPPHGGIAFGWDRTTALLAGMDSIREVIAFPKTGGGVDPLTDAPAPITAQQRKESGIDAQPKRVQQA
# [2] = target: Shiga toxin 2 (Escherichia coli O157:H7) (UniProt P09385+P09386); assay: E. coli 0.157:H7 Shiga Toxin SOP - stx2 screening assay; type: functional; parameters: scale not given: direction of the effect not stated beside the values; conditions: 30 µM
smiles,measurement,setting,value
CCOc1ccc(C#N)cc1NCC(=O)Nc1cc(C)no1,Percent Effect,[1],-5.54%
same,Percent Effect,[2],-11.5%
CC(C)c1n[nH]c(C2CN(C(=O)c3csnn3)CCO2)n1 (stereo unspecified),Percent Effect,[1],-5.03%
same,Percent Effect,[2],-13.5%
CCOc1ccc(NC(=O)NCc2csc(NC)n2)cc1C,Percent Effect,[1],-0.262%
same,Percent Effect,[2],-26.6%
COc1cc2nc3n(c(=O)c2cc1OC)CCN(C)CC3,Percent Effect,[1],-1.59%
same,Percent Effect,[2],-7.54%
CCN1CC(C(=O)NCc2ccnc(-n3ccnc3C)c2)CC1=O (stereo unspecified),Percent Effect,[1],-3.16%
same,Percent Effect,[2],-11.9%
CSCC(CCO)NC(=O)Nc1cc(Br)ccc1C (stereo unspecified),Percent Effect,[1],3.02%
same,Percent Effect,[2],-10.3%
CC(=O)NC1CCCN(C(=O)c2ccc(Br)cc2O)C1 (stereo unspecified),Percent Effect,[1],2.34%
same,Percent Effect,[2],19.3%
Cc1ccc(CN2Cc3c(C(=O)N(C)C)nn(C)c3C2)s1,Percent Effect,[1],1.3%
same,Percent Effect,[2],-23.6%
Cn1cc(C(=O)N2CCC(Cc3nccs3)CC2)cn1,Percent Effect,[1],2.4%
same,Percent Effect,[2],59.9%
Cc1n[nH]c(C2CN(C(=O)c3cnc[nH]3)CCO2)n1 (stereo unspecified),Percent Effect,[1],1.76%
same,Percent Effect,[2],23.8%
CCS(=O)(=O)N1C[C@@H](OCc2cccnc2)[C@H]2OCCC[C@H]21,Percent Effect,[1],3.4%
same,Percent Effect,[2],5.21%
CC(C)c1nc(C(=O)N2CCOCC2CC(=O)c2ccco2)c[nH]1 (stereo unspecified),Percent Effect,[1],-0.629%
same,Percent Effect,[2],-1.83%
CN(C)CCOCC1CN(Cc2ccsc2)Cc2ccnn2C1 (stereo unspecified),Percent Effect,[1],-0.625%
same,Percent Effect,[2],3.55%
Cc1nc[nH]c1CN1C[C@@H]2CC[C@H](C1)N(C(=O)CCc1cnn(C)c1)C2,Percent Effect,[1],0.752%
same,Percent Effect,[2],5.79%
Cc1nn(C)c(C)c1C1CCCN1C(=O)c1cc[nH]n1 (stereo unspecified),Percent Effect,[1],-5.05%
same,Percent Effect,[2],11.4%
Cc1ccc(-c2nc(CN3CCc4c(ncn4C)C3)cs2)o1,Percent Effect,[1],-4.21%
same,Percent Effect,[2],0.313%
CS(=O)(=O)NCC1CCCN(C(=O)COCc2ccccc2)C1 (stereo unspecified),Percent Effect,[1],-6.12%
same,Percent Effect,[2],-16.5%
CC(C)c1cc(C(=O)NCCN2CCCS2(=O)=O)n[nH]1,Percent Effect,[1],-5.19%
same,Percent Effect,[2],-14.6%
CN(CC(=O)N(C)C1CCCCC1)C1CCc2ccccc21 (stereo unspecified),Percent Effect,[1],0.433%
same,Percent Effect,[2],34.7%
CC(C)(C)c1nc(CN2CCC(c3nc4cc(Cl)ccc4o3)CC2)no1,Percent Effect,[1],-2.4%
same,Percent Effect,[2],-14.9%
CCc1nc(CCNC(=O)C2CCOC2)sc1C (stereo unspecified),Percent Effect,[1],-2.83%
same,Percent Effect,[2],30.6%
CCNC(=O)N1CCCC(c2noc(CC)n2)C1 (stereo unspecified),Percent Effect,[1],-2.74%
same,Percent Effect,[2],17.9%
Cn1c(C(F)(F)F)nn(CCNC(=O)CSCc2ccccc2)c1=O,Percent Effect,[1],-5.63%
same,Percent Effect,[2],4.5%
